Reference: PubChem BioAssay (EPA / NIEHS)
Inconclusive results are not listed. Activity calls are given as the source filed them. How the source made its calls: active means hit-call score of the fitted dose curve at least 0.9, where 1 is the maximum; inconclusive means response in the unintended direction; inactive means score below 0.9.

These molecules were tested against human Opioid Receptor Mu (Opiate Mu), OPRM1 (gene 4988) (UniProt P35372) (assay: NVS_GPCR_hOpiate_mu: NovaScreen (NVS) G Protein-Coupled Receptor Assay for human Opioid Receptor Mu (Opiate Mu) (AID 2283290);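 further: hits lower bound tracer signal versus DMSO meaning displacement of the ligand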).
human Opioid Receptor Mu (Opiate Mu), OPRM1 (gene 4988), sequence (P35372 whole entry, looked up): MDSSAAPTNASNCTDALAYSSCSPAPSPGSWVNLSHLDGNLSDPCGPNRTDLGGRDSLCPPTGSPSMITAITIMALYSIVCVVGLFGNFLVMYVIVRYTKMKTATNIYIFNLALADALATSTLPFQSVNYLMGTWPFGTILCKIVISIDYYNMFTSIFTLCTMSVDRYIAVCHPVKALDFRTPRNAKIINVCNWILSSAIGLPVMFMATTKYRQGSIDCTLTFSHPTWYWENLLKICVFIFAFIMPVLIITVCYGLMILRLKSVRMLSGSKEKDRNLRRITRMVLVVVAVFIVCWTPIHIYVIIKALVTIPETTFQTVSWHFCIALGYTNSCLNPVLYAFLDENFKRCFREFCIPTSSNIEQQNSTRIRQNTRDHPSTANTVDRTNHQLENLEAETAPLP
Protocol: NVS_GPCR_hOpiate_mu is a biochemical, single-readout assay that uses extracted gene-proteins from CHO in a cell-free assay. Measurements were taken 2.5 hours after chemical dosing in a 96-well plate.NVS_GPCR_hOpiate_mu is one of one assay component(s) measured or calculated from the NVS_GPCR_hOpiate_mu assay. It is designed to make measurements of radioligand binding, a form of binding reporter, as detected with scintillation counting signals by Filter-based radiodetection technology.Data from the assay component NVS_GPCR_hOpiate_mu was analyzed into 1 assay endpoint. This assay endpoint, NVS_GPCR_hOpiate_mu, was analyzed in the positive analysis fitting direction relative to DMSO as the negative control and baseline of activity. Using a type of binding reporter, loss-of-signal activity can be used to understand changes in the binding as they relate to the gene OPRM1. Furthermore, this assay endpoint can be referred to as a primary readout, because the performed assay has only produced 1 assay endpoint. To generalize the intended target to other relatable targets, this assay endpoint is annotated to the gpcr intended target family, where the subfamily is rhodopsin-like receptor.
Binding assays used specific radioligands (tritiated, iodinated) with non-radioactive competitive displacement ligands in agonist or antagonist protocols (as indicated) and various reference compounds and inhibitors to titrate specific binding to receptors and transporters. Most enzyme assays (CYPs, kinases, phosphatases, proteases, HDACs) used recombinant protein and specific substrates (fluorescence mostly, some colorimetric and radioactive) and inhibitors, followed by a biochemical separation of substrate and product. All assays for the biochemical HTS were initially run in duplicate at a single concentration (10 uM for CYP450 assays and 25 uM for all others). […] Each assay was run with positive and negative controls, and concurrent controls on every plate. The follow-up (secondary) screen tested active chemical-pairs in concentration series, as well as a few additional assays not tested in the primary screen, some selected negative inactives, and several cases re-run in the concentration series for confirmatory purposes.

Compound | AC50 | outcome
N#CCCC(Br)(C#N)CBr (stereo unspecified) | 20.6 µM (active) | –
O=S(=O)(C(Cl)(Cl)Cl)C(Cl)(Cl)Cl | 7.84 µM (active) | –
CCOP(=O)(OCC)SCCSCC | – | inactive
[Cl][Sn]([c]1ccccc1)([c]1ccccc1)[c]1ccccc1 | 0.664 µM (active) | –
O=c1oc2ccccc2c(O)c1C(CC(O)c1ccc(-c2ccc(Br)cc2)cc1)c1ccccc1 (stereo unspecified) | 13.7 µM (active) | –
CN(C)C(=S)S | 6.66 µM (active) | –
CCCCCCCCCCCCc1cccc(S(=O)(=O)O)c1 | 14.4 µM (active) | –

The molecules below were run against rat Adrenergic Receptor, Alpha 2 (Adra2), Non-selective Binding, Adra2a (gene 25083) (UniProt P22909) (assay: NVS_GPCR_rAdra2_NonSelective: NovaScreen (NVS) G Protein-Coupled Receptor Assay for rat Adrenergic Receptor, Alpha 2 (Adra2), Non-selective Binding (AID 2283299)).
rat Adrenergic Receptor, Alpha 2 (Adra2), Non-selective Binding, Adra2a (gene 25083), sequence (P22909 whole entry, looked up): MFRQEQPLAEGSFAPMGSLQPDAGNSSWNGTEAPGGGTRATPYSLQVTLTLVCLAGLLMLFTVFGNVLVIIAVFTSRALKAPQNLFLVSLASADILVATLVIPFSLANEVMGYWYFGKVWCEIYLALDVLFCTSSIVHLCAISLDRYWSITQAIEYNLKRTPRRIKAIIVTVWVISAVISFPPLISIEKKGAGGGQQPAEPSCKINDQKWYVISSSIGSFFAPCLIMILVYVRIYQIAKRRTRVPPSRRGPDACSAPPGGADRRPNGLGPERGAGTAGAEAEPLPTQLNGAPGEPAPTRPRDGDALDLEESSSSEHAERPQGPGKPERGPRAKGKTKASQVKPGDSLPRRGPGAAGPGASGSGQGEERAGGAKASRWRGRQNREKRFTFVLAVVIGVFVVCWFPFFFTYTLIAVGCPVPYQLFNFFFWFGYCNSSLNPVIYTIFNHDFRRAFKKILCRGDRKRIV
Method in brief: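 Rat cortical membranes, radioligand competitive displacement read by filter-based scintillation counting 1.25 hours after dosing. Primary screen in duplicate at 25 uM; actives followed up in concentration series.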

Compound | AC50 | outcome
C[N+](C)(C)Cc1ccccc1 | 31.5 µM (active) | –
[Cl][Sn]([c]1ccccc1)([c]1ccccc1)[c]1ccccc1 | 9.5 µM (active) | –
COc1ccccc1N | 25 µM (active) | –
CCC(C)(C#N)N=NC(C)(C#N)CC (stereo unspecified) | – | inactive

Each molecule was assayed against Sodium channel protein type 1 subunit alpha (Rattus norvegicus) (UniProt P04774) (assay: NVS_IC_rNaCh_site2: NovaScreen (NVS) Ion Channel Assay for rat Sodium Channel, Site 2 (NaCh) (AID 2283322);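 further: hit means loss of radioligand binding signal relative to DMSO so AC50 marks displacement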).
Method in brief: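 Membranes: rat forebrain. Format: competitive radioligand displacement, filter separation, scintillation readout, 1 h exposure. Primary screen in duplicate at 25 uM; actives retested in concentration series.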

Compound | outcome | AC50
Brc1c(Br)c(Br)c(Oc2c(Br)c(Br)c(Br)c(Br)c2Br)c(Br)c1Br | inactive | –
CCCCCCCCCCBr | inactive | –
NC(=O)CCl | – | 42.5 µM (active)
OC(Cc1ccccc1Cl)(Cn1cncn1)C1(Cl)CC1 (stereo unspecified) | – | 6.73 µM (active)
CCOP(=O)(OCC)SCCSCC | inactive | –
CCOP(=S)(OCC)SCS(=O)(=O)C(C)(C)C | inactive | –
CCCCCCCCCCCCN(C)C | inactive | –
CC(C)(COCC1CO1)COCC1CO1 (stereo unspecified) | – | 2.05 µM (active)

Each molecule was assayed against rat Thyrotropin Releasing Hormone Receptor (TRH), Trhr (gene 25570) (UniProt Q01717) (assay: NVS_GPCR_rTRH: NovaScreen (NVS) G Protein-Coupled Receptor Assay for rat Thyrotropin Releasing Hormone Receptor (TRH) (AID 2283329);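 further: hit means lower bound tracer signal versus DMSO baseline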).
rat Thyrotropin Releasing Hormone Receptor (TRH), Trhr (gene 25570), sequence (Q01717 whole entry, looked up): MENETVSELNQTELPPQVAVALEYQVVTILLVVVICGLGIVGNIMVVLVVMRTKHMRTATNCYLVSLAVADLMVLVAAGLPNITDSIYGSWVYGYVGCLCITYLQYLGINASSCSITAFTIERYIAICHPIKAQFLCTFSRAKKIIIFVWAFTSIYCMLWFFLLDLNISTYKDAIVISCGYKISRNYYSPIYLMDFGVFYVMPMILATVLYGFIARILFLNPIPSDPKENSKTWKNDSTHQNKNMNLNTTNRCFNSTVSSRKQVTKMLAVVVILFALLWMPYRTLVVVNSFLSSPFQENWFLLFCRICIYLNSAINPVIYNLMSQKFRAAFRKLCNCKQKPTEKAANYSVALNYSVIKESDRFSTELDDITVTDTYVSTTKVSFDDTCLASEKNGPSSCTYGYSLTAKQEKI
Method in brief: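 Test compounds are screened at 25 uM in duplicate against radioligand binding in rat forebrain membranes, with active pairs followed up over a concentration range. Detection uses filter-based radiodetection after a 4 h exposure.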

Compound | outcome
N#CCCC(Br)(C#N)CBr (stereo unspecified) | inactive
O=C(CCl)Nc1ccccc1 | inactive
O=[N+]([O-])c1ccc(Cl)c([N+](=O)[O-])c1 | inactive
CN(N=O)C(N)=O | inactive
CC(C)N(C(=O)CCl)c1ccccc1 | inactive
CC(O)(CS(=O)(=O)c1ccc(F)cc1)C(=O)Nc1ccc(C#N)c(C(F)(F)F)c1 (stereo unspecified) | inactive
O=c1[nH]c(=O)n(Cl)c(=O)n1Cl | inactive
O=c1nc(O)n(Cl)c(=O)n1Cl | inactive
O=C(CBr)c1ccc(O)cc1 | inactive
CNC(=O)O/N=C/C(C)(C)S(C)(=O)=O | inactive
CC(=Cc1ccccc1)[N+](=O)[O-] | inactive
N#CCC#N | inactive
CCC[CH2][Sn]([Cl])([Cl])[CH2]CCC | inactive
COc1nn(C(=O)NS(=O)(=O)c2ccccc2OC(F)(F)F)c(=O)n1C | inactive
O=S1(=O)OC(c2cc(Br)c(O)c(Br)c2)(c2cc(Br)c(O)c(Br)c2)c2ccccc21 | inactive
CCOCn1c(-c2ccc(Cl)cc2)c(C#N)c(Br)c1C(F)(F)F | inactive
COc1ccccc1N | inactive
